From PubChem BioAssay AID652040 (Broad Institute, 2013)
Potency and affinity values are given separately. The source made the active and inactive calls.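 The calls were made as follows: active = falling luciferase signal whose fitted half-maximal concentration is at most twice the top tested dose; inconclusive = flat inhibition between 30 and 70% or a poor curve fit; inactive = the rest.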

Assay: off-target signal loss in HeLa-CEM21 co-culture – HeLa F-luc CTL cells, cherry-picked, counter-screen for HIV-1 Env fusion inhibitor project, dose response (AID 652040);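 also: more negative values mean stronger loss of luciferase signal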
Conditions: HeLa-F-luc CTL cells with CEM21, firefly luciferase counterscreen; series mostly up to 35 µM

| SMILES | outcome |
| --- | --- |
| COc1cccc(CNc2nc(NCc3ccccc3OC)nc3ccsc23)c1 | inactive |
| CCc1ccc(C(=O)CN2C(=O)NC(C)(c3ccc(C)cc3)C2=O)cc1 (stereo unspecified) | inactive |
| CCC12CN(S(=O)(=O)c3ccc(C)cc3)CC(CC)(CN(S(=O)(=O)c3ccc(C)cc3)C1)C2=O | inactive |
| COc1ccc(S(=O)(=O)N2CCCCC2)cc1NC(=O)CN(Cc1ccco1)Cc1ccco1 | inactive |
| N#Cc1ccc(CSc2nnc(COc3ccccc3)n2-c2ccccc2)cc1 | inactive |
| COc1ccc(C(=O)NCCc2ccc(Cl)cc2)cc1S(=O)(=O)N1CCCCC1C (stereo unspecified) | inactive |
| Cc1ccc(Cn2ncc3c(N4CCN(Cc5ccc(Cl)cc5)CC4)ncnc32)cc1 | inactive |
| COc1ccc2c(c1)[nH]c1c(N3CCN(Cc4ccc5c(c4)OCO5)CC3)ncnc12 | inactive |
| O=S(=O)(NCCc1csc(-c2cccnc2)n1)c1ccc(Cl)s1 | inactive |
| CN1C(=O)C2(c3ccccc31)N(C)CC(c1ccccc1)C21SC(=S)N(Cc2ccco2)C1=O (stereo unspecified) | inactive |
| CC(=O)c1c(C)[nH]c(C(=O)OCC(=O)Nc2c(C)cccc2C)c1C | inactive |
| CC(NNC(=S)N1CCCCCC1)c1ccc2ccccc2n1 (stereo unspecified) | inactive |
| CCN(c1nc(N)c(C(=O)N=C(N)N)nc1Cl)C(C)C | inactive |
| COc1ccc(C(=O)Nc2nc(-c3ccc(S(=O)(=O)N4CCOCC4)cc3)cs2)cc1 | inactive |
| C[C@H](CO)N1C[C@H](C)[C@@H](CN(C)C(=O)NC2CCCCC2)Oc2c(cccc2N(C)C)C1=O | inactive |
| CCc1nnc(NC(=O)[C@@H](NC(=O)c2cccc(S(=O)(=O)N(CC)CC)c2)C(C)C)s1 | inactive |
